GPR151 ag = human GPR151 activation. Q8TDV0. PathHunter beta-arrestin GPR151 cells, luminescence. activation, % at 11.2 µM. hit rate 1% among 650,000; in the data active means activation above about 4.9%;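 further: 0% = median of compound wells and 100% = cells with positive control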
MITF primary = human MITF inhibition, primary screen | hit rate 0.91% among 650,000 | AID 1259374 | inhibition, % at 2.6 µM | AlphaScreen MITF homodimerization, bead proximity signal | O75030; in the data active means inhibition above about 50%;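 further: 0% = vehicle wells with protein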
Target sequence (O75030 whole entry, looked up): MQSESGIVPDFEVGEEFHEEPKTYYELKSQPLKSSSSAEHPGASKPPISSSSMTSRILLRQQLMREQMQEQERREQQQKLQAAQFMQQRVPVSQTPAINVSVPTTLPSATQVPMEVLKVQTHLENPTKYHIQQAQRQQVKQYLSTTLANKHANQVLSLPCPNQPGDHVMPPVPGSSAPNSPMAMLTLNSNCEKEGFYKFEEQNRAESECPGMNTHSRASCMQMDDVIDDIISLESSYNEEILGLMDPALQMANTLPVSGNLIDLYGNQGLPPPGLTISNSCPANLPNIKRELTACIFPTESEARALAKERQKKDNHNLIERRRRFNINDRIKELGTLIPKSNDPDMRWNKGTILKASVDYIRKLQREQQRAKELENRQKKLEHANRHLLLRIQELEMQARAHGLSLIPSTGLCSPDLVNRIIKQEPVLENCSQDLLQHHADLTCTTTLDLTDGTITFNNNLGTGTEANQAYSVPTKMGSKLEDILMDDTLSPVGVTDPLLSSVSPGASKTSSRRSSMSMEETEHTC
FBW7 activator = activators of human E3 ligase FBW7; Q969H0; AlphaScreen FBW7–phospho-cyclin E peptide binding, activator screen; normalized activity (activation), % at 26.1 µM; hit rate 0.13% among 650,000; in the data active means normalized activity above about 1.9%;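 further: purified mutant Fbw7 with reduced substrate affinity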
TEAD-YAP block = TEAD-YAP interaction inhibition; HEK-TIYL cells, TEAD-Gal4/YAP UAS-luciferase luminescence; inhibition, % at 9.12 µM; hit rate 1.4% among 640,000; AID 1259422; in the data active means inhibition above about 32%;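 further: 0% = median of test compound wells and 100% = reference inhibitor wells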
Active calls of the source: *. Sampled rows, rich in hits. Any-hit rate of the full collection: about 3.5%.

SMILES	GPR151 ag	MITF primary	FBW7 activator	TEAD-YAP block
COc1cccc(C2CC(c3c(O)cc(C)oc3=O)=NCCS2)c1OC (stereo not drawn)	1.7	-8.6	0.2	42.4*
O=C(NC1CCCCC1)c1cc(-c2ccccc2)on1	-0.2	0.8	0.4	-46.9
COc1ccc(CC(=O)Nc2cc3cc(-c4cnn(C)c4)ccc3cn2)cc1	-1.1	6.3	-0.1	72.2*
COCCCNCCOc1ccc(OCc2ccccc2)cc1	-2.4	46.5	0.4	-22.0
CCOC(=O)C1=C(C)N=c2s/c(=C/c3ccc(-c4ccc([N+](=O)[O-])cc4)o3)c(=O)n2C1c1cc(OC)c(OC)cc1Br (stereo not drawn)	0.1	-4.5	-0.2	-3.4
Cc1cc(-c2cccc3[nH]c(C(F)(F)F)nc23)nn1C(=O)c1ccncc1	-0.9	1.5	-0.2	34.2*
C/C(=N\NC(N)=S)c1ccc(Cl)cc1Cl	1.3	5.7	0.1	34.3*
Cc1nc(C)c2c(=O)cc(-c3ccccc3)[nH]c2n1	-1.0	-1.9	-0.1	52.2*
N#Cc1cnc(SCC(=O)Nc2ccc(OCc3ccccc3)cc2)nc1N	-0.7	16.1	0.0	18.7
CCOc1ccc2nc(C)cc(Nc3ccc(OCc4ccccc4Cl)cc3)c2c1	0.4	6.6	-0.2	8.0
COc1cccc(C2c3c(oc4ccc(F)cc4c3=O)C(=O)N2c2nc(C)c(C)s2)c1 (stereo not drawn)	0.8	-8.5	0.1	-2.6
CCOc1ccc(-c2cc(=O)n(CC(=O)NCc3cccs3)cn2)cc1	-1.6	5.1	0.1	43.9*
Cc1cccn2c(CNCc3ccccc3Cl)c(C(=O)N3CCCCC3)nc12	-1.1	1.1	-0.2	2.4
COc1cc(C2CC(=O)NC3=C2C(=O)CC(c2ccc(OC)c(OC)c2)C3)ccc1O (stereo not drawn)	-0.6	16.8	0.7	9.9
CCN(CC)c1ccc2cc(-c3nc4ccccc4s3)c(=O)oc2c1	-1.4	-6.3	0.0	76.5*
COC(=O)c1ccc(C2C3=C(CC(C)(C)CC3=O)N(c3ccc(F)cc3F)C3=C2C(=O)CC(C)(C)C3)cc1	1.4	2.1	-0.1	0.9
CNC(=O)/C(C#N)=C/c1cc(C)n(-c2ccc(F)cc2)c1C	0.0	9.8	-0.7	71.2*
Cc1ccnc(NC(=O)c2cc3ccccc3o2)c1	-8.3	3.5	0.5	55.8*
c1ccc(Nc2nc(Nc3ccc(N4CCOCC4)cc3)c3ncn(-c4ccsc4)c3n2)nc1	1.4	1.7	0.0	37.4*
CCOC(=O)c1sc(NC(=O)C(C)Sc2nnc(CNC(=O)c3ccc(C)c([N+](=O)[O-])c3)n2C)c(C(=O)OCC)c1C (stereo not drawn)	0.0	-5.9	-0.1	-1.0
COc1ccc(CCNc2nc(-c3ccc(OC)nc3)ncc2C)cc1	-1.7	3.5	-0.1	41.4*
O=C(CC(c1ccccc1)c1ccccc1O)NCC1(c2ccccc2)CCOCC1 (stereo not drawn)	-0.1	9.6	0.1	-0.7
COc1ccccc1C(=O)N1CCN(c2nc(-c3ccccc3)c3c(c2C#N)CCCC3)CC1	1.5	-4.7	-0.1	-7.3
COCCCN1C(=O)C(=O)/C(=C(\O)c2ccccc2)C1c1ccc(Cl)cc1 (stereo not drawn)	0.3	11.0	0.2	10.3
Fc1ccccc1NC(=S)N/N=C/c1ccncc1	0.2	-6.1	0.0	-43.6
SMILES	GPR151 ag	MITF primary	FBW7 activator	TEAD-YAP block
Cc1cc(=O)[nH]c(NC2CCN(C(=O)C(C)(C)c3ccc(Cl)cc3)CC2)n1	-0.3	9.3	0.0	5.2
COc1ccc(/C=C(/C#N)c2nc(C3CC3)cs2)cc1OC	1.3	3.4	0.6	-34.6
COc1ccccc1-c1ccc(N2CCN(C(=O)COc3ccccc3)CC2)nn1	-1.2	-10.6	7.6*	5.4
c1csc(CNc2ncnc3sccc23)c1	1.5	4.4	-0.1	32.4*
COc1ccc(CCNC2CC(=O)N(c3ccc(F)cc3)C2=O)cc1 (stereo not drawn)	0.2	4.7	-0.1	-8.1
CCN(Cc1ccccc1)S(=O)(=O)c1cc(C(=O)Nc2ccc(F)c(F)c2)ccc1F	0.6	11.2	0.1	59.2*
CCS(=O)(=O)c1ncc(Cl)c(C(=O)Nc2cccc(Cl)c2)n1	-2.1	5.8	-0.2	95.2*
Cc1ccccc1OCc1nc2ccc(-c3ccnc(N)n3)cc2[nH]1	0.5	5.6	0.3	51.5*
CCN(CC)C(=O)c1c(NC(=O)c2cccs2)sc2c1CCC2	0.0	18.1	0.1	35.9*
CCCCNc1cc(N2CCN(CCO)CC2)c2noc3c2c1C(=O)c1ccccc1-3	-0.8	53.8*	-0.4	19.6
CCOC(=O)c1ccccc1NC(=O)C1CCN(c2ccc(-c3cccs3)nn2)CC1	0.4	8.0	0.1	3.2

High-throughput results (PubChem)
